Results filed as inconclusive are left out. Active and inactive are the calls of the source. How the source made its calls: active means hit-call score of the fitted dose curve at least 0.9, where 1 is the maximum; inconclusive means response in the unintended direction; inactive means score below 0.9. Where a SMILES comes first, the peptide text is derived from it. Bridges are numbered along the chain shown (N, C = ends).
Experiments:
[1] = TOX21_p53_BLA_p3_viability: Viability Assessment in the Tox21 HCT-116 p53 Agonism Beta-lactamase Assay, Phase 3 (AID 2283593);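 further: cells exposed to compound for 16 h before reading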
Outline: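 Cellular ATP was quantified by CellTiter-Glo luminescence, read after 30 min at room temperature. Beforehand, HCT116 cells (4000/well) received compound 5 h post-seeding, 217-fold diluted from DMSO, then incubated 16 h at 37C.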

[2] = biological target: Cellular tumor antigen p53 (Homo sapiens) (UniProt P04637); assay: TOX21_p53_BLA_p3_ratio: Tox21 HCT-116 p53 Agonism Beta-lactamase Assay, Ratio, Phase 3 (AID 2283596)
Sequence of Cellular tumor antigen p53 (Homo sapiens) (P04637 whole entry, looked up): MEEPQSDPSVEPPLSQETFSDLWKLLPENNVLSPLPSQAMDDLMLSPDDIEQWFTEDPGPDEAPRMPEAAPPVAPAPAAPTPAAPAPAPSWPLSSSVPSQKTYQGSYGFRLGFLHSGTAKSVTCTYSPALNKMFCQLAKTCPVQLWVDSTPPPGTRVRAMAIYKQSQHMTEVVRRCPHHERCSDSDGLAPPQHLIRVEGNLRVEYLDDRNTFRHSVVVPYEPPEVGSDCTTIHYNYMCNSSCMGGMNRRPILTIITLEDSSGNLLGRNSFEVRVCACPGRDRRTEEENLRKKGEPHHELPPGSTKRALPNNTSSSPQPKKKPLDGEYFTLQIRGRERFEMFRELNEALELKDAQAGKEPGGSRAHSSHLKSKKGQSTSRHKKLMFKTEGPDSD
Outline: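 Cells were seeded at 4000/well, rested 5 h at 37C, then dosed with DMSO compound solutions (217-fold dilution) for 16 h. CCF4-AM substrate was loaded for 2 h at room temperature, and the 460/530 nm emission ratio was fitted for gain of signal versus DMSO.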

[3] = biological target: Cellular tumor antigen p53 (Homo sapiens) (UniProt P04637); assay: TOX21_p53_BLA_p4_ratio: Tox21 HCT-116 p53 Agonism Beta-lactamase Assay, Ratio, Phase 4 (AID 2283601)
Outline: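 Signal is the blue/green (460nm/530nm) ratio of cleaved versus uncleaved CCF4-AM substrate, read after 2 h substrate loading. Cells were HCT116 carrying the p53-responsive beta-lactamase reporter, dosed 16 h at 37C, 5% CO2; CellTiter-Glo measured in parallel.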

[4] = biological target: Cellular tumor antigen p53 (Homo sapiens) (UniProt P04637); assay: TOX21_p53_BLA_p5_ratio: Tox21 HCT-116 p53 Agonism Beta-lactamase Assay, Ratio, Phase 5 (AID 2283599)
Outline: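 Beta-lactamase reporter ratio (blue 460 nm over green 530 nm, 405 nm excitation) after 2 h CCF4-AM loading, in HCT-116 cells exposed 16 h at 37 C to compounds pinned at 217-fold dilution. Increases relative to DMSO baseline scored.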

[5] = TOX21_p53_BLA_p4_viability: Viability Assessment in the Tox21 HCT-116 p53 Agonism Beta-lactamase Assay, Phase 4 (AID 2283597);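 further: hits lower the luminescence signal meaning cytotoxicity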
Outline: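 Cytotoxicity was inferred from loss of CellTiter-Glo luminescence. HCT116 cells had been dosed with compounds after 5 h plating, incubated 16 h at 37C and 5% CO2, and exposed to the CCF4-AM substrate for 2 h.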

[6] = TOX21_p53_BLA_p5_viability: Viability Assessment in the Tox21 HCT-116 p53 Agonism Beta-lactamase Assay, Phase 5 (AID 2283600)
Outline: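 Luciferase-coupled ATP quantitation of cells treated for 16 h (37C, 5% CO2) with test chemicals delivered in DMSO via a 217-fold dilution; 4000 cells/well; reagent incubated 30 min at room temperature before luminescence reading.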

[7] = biological target: Thyroid hormone receptor alpha (Rattus norvegicus) + Thyroid hormone receptor beta (Rattus norvegicus) (UniProt P18113+P63059); assay: TOX21_TR_LUC_GH3_Antagonist_Followup: Tox21 GH3 Thyroid Hormone Receptor Antagonism Luciferase Follow-Up Assay (AID 2283942)
Outline: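 Loss of T3-driven (1.0 nM final) reporter activity in GH3 cells was read by ONE-Glo luminescence after 24 h incubation at 37C; 15-point compound series spanned 92 uM to 5nM final, 1,500 cells/well.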

THRA (gene 7067) = THRA (gene 7067) (UniProt P10827); assay: TOX21_TRA_COA_Antagonist_Followup_ratio: Tox21 Thyroid Hormone Receptor alpha Antagonism through Coactivator Recruitment Follow-Up Assay, Ratio (AID 2283953)
Sequence of THRA (gene 7067) (P10827 whole entry, looked up, the tested form may be a part): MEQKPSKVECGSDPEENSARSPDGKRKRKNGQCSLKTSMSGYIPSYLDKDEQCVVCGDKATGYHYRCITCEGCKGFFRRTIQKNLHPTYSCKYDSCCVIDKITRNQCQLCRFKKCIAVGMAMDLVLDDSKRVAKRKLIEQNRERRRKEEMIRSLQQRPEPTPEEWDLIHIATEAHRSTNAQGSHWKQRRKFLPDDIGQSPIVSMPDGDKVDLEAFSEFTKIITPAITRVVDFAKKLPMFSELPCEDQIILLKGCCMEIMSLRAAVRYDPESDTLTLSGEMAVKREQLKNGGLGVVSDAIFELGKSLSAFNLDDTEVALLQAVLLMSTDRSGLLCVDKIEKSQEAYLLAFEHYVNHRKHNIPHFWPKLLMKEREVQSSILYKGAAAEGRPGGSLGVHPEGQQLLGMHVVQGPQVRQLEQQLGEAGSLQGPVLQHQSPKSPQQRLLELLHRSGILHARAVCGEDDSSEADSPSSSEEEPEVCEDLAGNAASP
Outline: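 We measured antagonism of T3-type coactivator recruitment using a TR-FRET ratio (emission 520 and 495 nm) between a Tb-labelled anti-GST antibody on TRα LBD (2.5 nM) and SRC-2 peptide (200 nM). Activity was scaled between DMSO and T3 wells.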

[8] = TOX21_TRB_BLA_Antagonist_Followup_viability: Viability Assessment in the Tox21 Thyroid Hormone Receptor beta Antagonism Beta-lactamase (BLA) Follow-Up Assay (AID 2283961)
Outline: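 HEK293T cells stably expressing GAL4-DBD/human TRβ-LBD with UAS-bla reporter, 3,000 cells/well in phenol red-free DMEM, 2% charcoal-stripped FBS. Compounds at 11 concentrations in triplicate, 18 h at 37C/5% CO2; viability by CellTiter-Glo luminescence after 30 min at room temperature.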

THRB (gene 7068) = THRB (gene 7068) (UniProt P10828); assay: TOX21_TRB_COA_Antagonist_Followup_ratio: Tox21 Thyroid Hormone Receptor beta Antagonism through Coactivator Recruitment Follow-Up Assay, Ratio (AID 2283967)
Sequence of THRB (gene 7068) (P10828 whole entry, looked up, the tested form may be a part): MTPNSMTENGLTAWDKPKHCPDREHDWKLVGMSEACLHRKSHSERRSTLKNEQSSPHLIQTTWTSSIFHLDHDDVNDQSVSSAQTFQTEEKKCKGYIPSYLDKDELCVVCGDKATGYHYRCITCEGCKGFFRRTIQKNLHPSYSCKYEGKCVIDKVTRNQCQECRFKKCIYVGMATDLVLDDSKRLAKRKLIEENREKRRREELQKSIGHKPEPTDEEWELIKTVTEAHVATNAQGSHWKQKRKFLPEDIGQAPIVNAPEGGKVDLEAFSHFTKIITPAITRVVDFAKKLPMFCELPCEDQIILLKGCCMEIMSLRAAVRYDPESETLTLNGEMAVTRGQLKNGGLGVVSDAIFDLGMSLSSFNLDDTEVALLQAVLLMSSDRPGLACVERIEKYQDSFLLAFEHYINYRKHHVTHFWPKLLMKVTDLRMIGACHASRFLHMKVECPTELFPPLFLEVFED
Outline: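 Coactivator recruitment to the GST-tagged TRb ligand-binding domain (5.0 nM) was read as the 520/495 nm TR-FRET ratio, using 200 nM fluorescein SRC-2 peptide and 2 nM terbium anti-GST. Scaled between DMSO and T3 wells; loss of signal fitted.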

[9] = biological target: Retinoic acid receptor RXR-alpha (Homo sapiens) (UniProt P19793); assay: TOX21_TR_RXR_BLA_Antagonist_Followup_ratio: Tox21 Thyroid Hormone Receptor beta Retinoid X Receptor alpha (RXRa) Antagonism Beta-lactamase (BLA) Follow-Up Assay, Ratio (AID 2283972)
Sequence of Retinoic acid receptor RXR-alpha (Homo sapiens) (P19793 whole entry, looked up): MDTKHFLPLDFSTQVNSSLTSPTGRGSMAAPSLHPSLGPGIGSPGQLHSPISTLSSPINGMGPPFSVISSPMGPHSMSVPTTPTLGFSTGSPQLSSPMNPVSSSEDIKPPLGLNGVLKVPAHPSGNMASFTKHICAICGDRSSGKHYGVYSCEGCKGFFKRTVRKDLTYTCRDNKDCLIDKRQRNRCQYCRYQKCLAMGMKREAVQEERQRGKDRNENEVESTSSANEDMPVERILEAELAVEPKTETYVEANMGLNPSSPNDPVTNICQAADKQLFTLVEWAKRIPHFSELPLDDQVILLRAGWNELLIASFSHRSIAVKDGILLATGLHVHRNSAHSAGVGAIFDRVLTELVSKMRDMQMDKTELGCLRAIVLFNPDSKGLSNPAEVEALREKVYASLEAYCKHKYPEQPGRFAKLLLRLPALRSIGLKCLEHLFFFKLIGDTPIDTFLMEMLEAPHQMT
Outline: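 RXRa-UAS-bla HEK293T cells in phenol red-free DMEM with 2% charcoal-stripped FBS; compounds at 11 concentrations in triplicate, 16 h at 37C. LiveBLAzer FRET-B/CCF4-AM substrate 2 h at room temperature; read as 460:530 nm ratio versus DMSO.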

[10] = TOX21_TR_RXR_BLA_Antagonist_Followup_viability: Viability Assessment in the Tox21 Thyroid Hormone Receptor beta Retinoid X Receptor alpha (RXRa) Antagonism Beta-lactamase (BLA) Follow-Up Assay (AID 2283979)
Outline: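 Follow-up compounds (11 concentrations, triplicate) were incubated 16 h at 37C/5% CO2 with HEK293T RXRa-bla cells seeded at 2,500/well in charcoal-stripped-serum medium. ATP content by CellTiter-Glo luminescence gave viability; curves fitted in both directions against DMSO.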

Measured: AC50

CN=C(NC#N)Nc1ccc(C2=NNC(=O)CC2C)cc1 (centres undefined)
inactive: [1] | [2] | [3]

O=c1oc2c(O)c(O)cc3c(=O)oc4c(O)c(O)cc1c4c23
inactive: [1] | [2] | [4]

CN1CCCC(CC2c3ccccc3Sc3ccccc32)C1 (centres undefined)
active: [7] 15.5 µM | [8] 8.56 µM
not listed: [3] | [4]
inactive: all other assays above

CCCCOc1ccc(OCCCN2CCOCC2)cc1
inactive: [1] | [2] | [5] | [6] | [3]

Cc1ccc(N)nc1
inactive: [1] | [2] | [5] | [6] | [3]

O=P(O)(O)OP(=O)(O)OP(=O)(O)O
inactive: [1] | [2] | [4] | [6] | [3]

Cc1ccc(S(=O)(=O)NC(=O)NC2CCCC2)cc1
inactive: [1] | [2] | [4] | [6]

Oc1ccc(CCNCCCCCCNCCc2ccccc2)cc1O
inactive: [1] | [2] | [5] | [6] | [3]

O=C(O)c1cc(C(=O)O)cc(C(=O)O)c1
inactive: [1] | [2] | [5] | [4] | [3]

Cn1cnc2ncnc(N)c21
inactive: [1] | [2] | [4] | [6] | [3]

O=S(=O)(O)c1cccc(S(=O)(=O)O)c1
inactive: [1] | [2] | [4] | [6] | [3]

O[C@@H]1CO[C@H]2[C@@H]1OC[C@@H]2O
active: [1] 43.1 µM
inactive: [2] | [5] | [6] | [3]

CC#N
inactive: [1] | [2] | [4]

Cc1ccccc1C(=O)Nc1ccc(C(=O)N2CCCC(O)c3cc(Cl)ccc32)c(C)c1 (centres undefined)
inactive: [1] | [2] | [4] | [6]

NCCCC[C@H](NC(=O)[C@@H]1CCCN1C(=O)[C@@H]1CSSC[C@H](NC(=O)CNC(=O)CNC(=O)CN)C(=O)N[C@@H](Cc2ccc(O)cc2)C(=O)N[C@@H](Cc2ccccc2)C(=O)N[C@@H](CCC(N)=O)C(=O)N[C@@H](CC(N)=O)C(=O)N1)C(=O)NCC(N)=O (H-GGGCYFQNCPKG-NH2; disulfide 4-9)
inactive: [1] | [2] | [6]

COc1cc(Cl)ccc1Cl
inactive: [1] | [2] | [5] | [6]

From PubChem BioAssay (EPA / NIEHS)
